Assay results taken from the supplement of paper PMC12636033.
± gives the standard deviation of the averaged measurements. Over roughly 33,000 sequences, “E-score (rank enrichment, -0.5 to 0.5)” has its median near -0.0068; the highest 2% begin near 0.24. Many of the other results were omitted from the sample, so the highest values are more common in it than they were.

test system: muMax20 (Max(13-93) K31hArg/K57hArg, M65Nle); assay: PBM 8-mer E-score (E-score (rank enrichment, -0.5 to 0.5)); higher = stronger preferential binding
Experimental: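 Protein binding microarray (universal PBM chip covering all 10-mers in fixed probe flanks) with chemically synthesized human Max(13-93) bHLH-LZ analogs (not full-length Max) bearing noncanonical residues (hArg, Tha, Aib, Nle at 65) and aromatic Cys staples. Read-out per 8-mer (and its reverse complement): E-score (rank-based enrichment, -0.5 to 0.5) and Z-score of median probe intensity.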

Sequence | PBM 8-mer E-score
ACGTGGCC | 0.114 ± 0.13
CTATTAAA | 0.159 ± 0.025
TATTATAA | 0.28 ± 0.079
TAAGTGTA | 0.159 ± 0.064
GCGGAACC | -0.175 ± 0.0029
ATAATTAG | 0.223 ± 0.1
CCGTCCCA | 0.0086 ± 0.03
GGAATGGA | -0.00962 ± 0.022
ACCGACCA | 0.0471 ± 0.002
CGTTACAC | -0.0405 ± 0.053
CACTACAA | 0.152 ± 0.021
ACATAAGA | 0.174 ± 0.014
ATTAATTA | 0.258 ± 0.064
AAGCGAAC | -0.038 ± 0.12
AACGTGCG | 0.129 ± 0.053
GTATATAA | 0.202 ± 0.069
CCACCCCC | -0.12 ± 0.084
AGGCGCGG | -0.125 ± 0.07
ACATAAAA | 0.229 ± 0.019
GATAGCGA | -0.086 ± 0.082
ACTTTCTC | 0.0328 ± 0.03
GACGGTGC | -0.0722 ± 0.033
TATGTGCA | 0.175 ± 0.068
CCACGTTC | 0.114 ± 0.033
AAGTGTGA | 0.0524 ± 0.053

Sequence | PBM 8-mer E-score
ATCGTCGA | -0.133 ± 0.025
ATCATGAG | 0.111 ± 0.046
CGGGAAGA | -0.0577 ± 0.15
AGAGAACC | -0.143 ± 0.11
GGGGCGGA | 0.0311 ± 0.065
ACTACTTA | 0.114 ± 0.13
AACGGCAA | 0.112 ± 0.025
ACTTCGGG | 0.0794 ± 0.099
GCAATAAC | 0.138 ± 0.014
AACATAAC | 0.18 ± 0.13
ACATTAAC | 0.175 ± 0.0064
CGGGGCGA | -0.112 ± 0.037
CGAAACAG | -0.176 ± 0.0078
GATAACAA | 0.0646 ± 0.12
AATATTTA | 0.287 ± 0.011
ACACAAAA | 0.208 ± 0.055
CATTATTC | 0.104 ± 0.032
AAGCTGAT | 0.313 ± 0.042
CAGACGCG | -0.145 ± 0.18
AAAAAGCG | 0.0746 ± 0.018
CATCCGGA | -0.0933 ± 0.064
ATAATAAT | 0.205 ± 0.05
ACATGTAA | 0.249 ± 0.034
ACCTATAT | 0.265 ± 0.0044
GACGCGGC | -0.105 ± 0.025

Sequence | PBM 8-mer E-score
ATCAAAAA | 0.284 ± 0.035
GCTTGCAA | 0.0886 ± 0.032
AATTATTC | 0.101 ± 0.071
AGTATAAG | 0.237 ± 0.042
CAAAACAC | -0.0123 ± 0.11
CAAACCCA | 0.212 ± 0.0064
GATGCACA | -0.00748 ± 0.045
ACATGCAT | 0.294 ± 0.053
CACATACC | -0.0465 ± 0.058
ACGTGTTG | 0.299 ± 0.081
CCTCGCTC | -0.0787 ± 0.12
ACTTTCTG | -0.00396 ± 0.12
AAAGTCCG | -0.148 ± 0.0098
ATTCATTC | 0.287 ± 0.035
ATGAATAG | 0.172 ± 0.08
ACGTGCAT | 0.33 ± 0.053
ACGCTAAG | -0.149 ± 0.038
GATTTCAA | -0.0671 ± 0.11
AGGGTTTC | -0.0163 ± 0.01
CATATATG | 0.259 ± 0.017
CTATATTC | 0.262 ± 0.052
AAAAGTAT | 0.249 ± 0.044
AGCATTCC | -0.123 ± 0.17
GCCGCCCA | -0.267 ± 0.094
GTTATAAC | 0.187 ± 0.11

Sequence | PBM 8-mer E-score
GTCGAGGA | -0.115 ± 0.0082
AAGAGCTA | 0.12 ± 0.045
CAAACAAA | 0.185 ± 0.03
TACAATAA | 0.33 ± 0.008
TAATGGTA | 0.193 ± 0.013
CAGCCGAC | -0.22 ± 0.12
AGCAGTAA | -0.0641 ± 0.1
AAGGATAA | 0.149 ± 0.041
ATACATAC | 0.169 ± 0.017
AACTACGA | 0.0584 ± 0.13
CAATATTA | 0.221 ± 0.056
AAGCTGAC | -0.16 ± 0.059
GAAACATC | 0.0279 ± 0.095
CTTAGACC | -0.135 ± 0.073
ATCATGTG | 0.247 ± 0.12
CCTCCGAA | -0.0791 ± 0.039
CATAAAAG | 0.138 ± 0.11
GTTTAATA | 0.218 ± 0.022
AAAAGCAT | 0.243 ± 0.018
CCAATGAG | -0.095 ± 0.001
CCATGTGC | 0.265 ± 0.12
ACAGAATG | 0.088 ± 0.021
CGTCTACA | -0.0683 ± 0.077
ACAATCAA | 0.0227 ± 0.021
TATTAAAA | 0.226 ± 0.062

Sequence | PBM 8-mer E-score
ATCGTAAT | 0.255 ± 0.0089
AATGTTGT | 0.28 ± 0.01
ATAATACC | 0.261 ± 0.049
CCCCCTCG | -0.0378 ± 0.01
AACAATTA | 0.259 ± 0.0043
ACTATGAT | 0.0767 ± 0.069
AGGGGTCG | -0.0534 ± 0.037
CTCGACGA | -0.142 ± 0.024
ACTACAAG | 0.135 ± 0.062
CTCGCCTC | -0.157 ± 0.053
CCTGCCCC | -0.167 ± 0.078
AATTGATC | 0.0857 ± 0.087
ATTCATTA | 0.177 ± 0.078
CATAAATG | -0.0552 ± 0.089
AACGCGGA | -0.13 ± 0.019
GGTACCTA | -0.105 ± 0.16
AAGCTGTA | 0.111 ± 0.038
CAAACCTA | 0.125 ± 0.027
TAATATTA | 0.337 ± 0.011
ACTTTTGC | 0.0617 ± 0.018
TGTAAACA | 0.237 ± 0.0061
AAACTATG | -0.057 ± 0.1
ACATGTGA | 0.313 ± 0.063
CCGTGTTC | 0.00613 ± 0.046
AAGTGCAT | 0.132 ± 0.029

Sequence | PBM 8-mer E-score
ATAAATTG | 0.157 ± 0.013
TCCATGCA | 0.105 ± 0.07
ACATAATG | 0.231 ± 0.099
CCTGTCCA | -0.131 ± 0.17
GTCATACA | 0.118 ± 0.021
GCCCCAAC | 0.167 ± 0.046
ACATAATA | 0.294 ± 0.053
AGCATTAG | 0.142 ± 0.042
AACATGAA | 0.0865 ± 0.011
AGAATGTA | 0.159 ± 0.034
CATCTATA | 0.278 ± 0.013
CACGTGCA | 0.451 ± 0.049
GCATTAAC | 0.0389 ± 0.091
CCCGCGCA | -0.124 ± 0.031
CTATAATA | 0.165 ± 0.0056
CAAATGGA | -0.0819 ± 0.12
TACACATA | 0.245 ± 0.037
ACATGTTG | 0.271 ± 0.022
TCTTGAAA | 0.0967 ± 0.01
ACCCACGA | 0.0663 ± 0.055
ATATACTA | 0.3084 ± 0.0014
ATAAGAAC | 0.24 ± 0.081
AAGTATAC | 0.259 ± 0.043
TCATATAA | 0.227 ± 0.06
ACTGAATA | 0.0784 ± 0.014

Sequence | PBM 8-mer E-score
CGAATATC | -0.0375 ± 0.072
ATTTAGAC | 0.0494 ± 0.067
ACAATACC | 0.237 ± 0.02
CTGAAAGA | 0.0447 ± 0.09
ACCACCGG | -0.2177 ± 0.00071
GTGTGTTA | 0.268 ± 0.0066
TCAAGGGA | -0.065 ± 0.048
CAAAAATA | 0.176 ± 0.0026
ATTTACCC | 0.0541 ± 0.029
CGTATTTA | 0.248 ± 0.068
GGTTTATA | 0.051 ± 0.032
AACGTAAG | -0.0553 ± 0.13
ACCGTCAA | -0.205 ± 0.0036
AGGTCCGC | -0.129 ± 0.034
CAGATCTG | -0.123 ± 0.089
AAGTAGAT | 0.0944 ± 0.081
ACGCTCTA | 0.000195 ± 0.019
AGATACAG | 0.218 ± 0.024
GGCTGACA | -0.104 ± 0.086
TGTTAAAA | 0.154 ± 0.061
AACAGGGA | 0.0422 ± 0.055
CAATACAC | 0.194 ± 0.043
CATATAGG | 0.147 ± 0.0067
CCCGAATA | -0.0449 ± 0.17
CCAAAACC | 0.122 ± 0.057

Sequence | PBM 8-mer E-score
AAGGTTAT | -0.0312 ± 0.054
TGTGGTAA | 0.244 ± 0.067
AAAATGGG | -0.088 ± 0.024
GCGCTACA | -0.0407 ± 0.037
AAGCACGA | 0.0985 ± 0.076
GACCGTGC | -0.11 ± 0.054
ATAAAACG | 0.194 ± 0.02
AAATCCGT | -0.0161 ± 0.1
CCCGGTCA | -0.139 ± 0.064
ATATTCAA | 0.197 ± 0.0025
AGTATATG | 0.145 ± 0.017
TCATCTCA | -0.000685 ± 0.13
ATGGTAAG | 0.0283 ± 0.054
GATTAAAC | 0.134 ± 0.071
CAATCATC | -0.0452 ± 0.15
ACCTATAA | 0.0216 ± 0.083
GGATGATA | 0.0453 ± 0.067
ACAATACA | 0.191 ± 0.02
GGATATTA | 0.125 ± 0.09
GCAGCCAC | -0.0591 ± 0.03
ATATATAA | 0.288 ± 0.052
CTCCTTAC | 0.0913 ± 0.013
CTCTATGA | -0.000995 ± 0.044
ATTAAGTG | 0.148 ± 0.031
TCCACCCA | 0.00135 ± 0.18

Sequence | PBM 8-mer E-score
AACGCGTA | 0.0549 ± 0.11
CTACTAAC | 0.237 ± 0.013
ACATCCGC | -0.188 ± 0.099
AAAAGCTG | 0.271 ± 0.081
GATAATCA | 0.311 ± 0.07
AAGTATGA | 0.071 ± 0.059
CCGTGATC | -0.311 ± 0.027
ATTAGTAC | 0.0781 ± 0.08
GTCTAGTA | 0.252 ± 0.03
ACCAATTA | 0.247 ± 0.095
GTCCTAAA | 0.0453 ± 0.11
ACCGATCC | -0.277 ± 0.0028
GGTATTTA | 0.173 ± 0.045
GCGGTTGA | -0.134 ± 0.11
GCCTCGGA | -0.187 ± 0.058
GTCCCTCA | -0.00891 ± 0.083
GCCATATA | 0.0868 ± 0.0087
AATCAGCG | -0.0368 ± 0.011
AACAAAAA | 0.14 ± 0.044
